In PubChem BioAssay (NCATS):
Results filed as inconclusive are left out. Activity calls are given as the source filed them. Calls follow the shape of the dose curve; as a rule, active = well fitted inhibition curve with a large enough effect; inconclusive = small, poorly fitted or top-dose-only effect; inactive = flat fitted curve, though single readings scatter.

Columns and labels:
Experiment in all cases: qHTS profiling for inhibitors of Plasmodium falciparum proliferation (AID 504749); also: nearly all actives have a fitted effect of over 60% in size
Conditions in all cases: P. falciparum in erythrocytes, SYBR Green DNA, 72 h; series mostly up to 28.7 µM
CP305 = system: CP305
Procedure, shortened: (§1)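 Infected RBCs, 0.3% parasitemia/2.5% Hct final; cpd 72 h, 37 C, 5% CO2; lysis buffer with saponin/triton/SYBR Green I, o/n RT dark; FI 485/535; norm. to artemisinin (0.29 uM) and DMSO.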

CP315 = system: CP315
Procedure, shortened: as §1

CP325 = system: CP325
Procedure, shortened: as §1

CP329 = system: CP329
Procedure, shortened: as §1

CP335 = system: CP335
Procedure, shortened: as §1

DFO2036 = system: DFO2036
Procedure, shortened: as §1

DIV14 = system: DIV14
Procedure, shortened: as §1

DIV17 = system: DIV17
Procedure, shortened: as §1

DIV30 = system: DIV30
Procedure, shortened: as §1

Dd2 = system: Dd2
Procedure, shortened: as §1

ECU = system: ECU
Procedure, shortened: as §1

FAB9 = system: FAB9
Procedure, shortened: as §1

GB4 = system: GB4
Procedure, shortened: as §1

HB3 = system: HB3
Procedure, shortened: as §1

ICS = system: ICS
Procedure, shortened: as §1

JCK = system: JCK
Procedure, shortened: as §1

N140 = system: N140
Procedure, shortened: as §1

P93_24 = system: P93_24
Procedure, shortened: as §1

P94_40 = system: P94_40
Procedure, shortened: as §1

PAD = system: PAD
Procedure, shortened: as §1

Measured: Potency

CC[N+](CC)(CC)CC
inactive: all assays above

CC1OC(C)OC(C)O1 (stereo not given)
inactive: all assays above

NP(N)(=O)NC(=O)c1ccc(F)cc1
inactive: all assays above

COc1ccccc1N1CCNCC1
inactive: all assays above

NCC(O)c1ccc(O)cc1 (stereo not given)
not listed: DIV14
inactive: all other assays above

CCOP(=S)(OCC)Oc1cc(C)nc(C(C)C)n1
inactive: all assays above

CC(=O)[C@H]1CC[C@H]2[C@@H]3CC[C@H]4C[C@](C)(O)CC[C@]4(C)[C@H]3CC[C@]12C
inactive: all assays above

CC(C)=CC1C(C(=O)OCc2cccc(Oc3ccccc3)c2)C1(C)C (stereo not given)
not listed: DIV30 | Dd2 | ICS
inactive: all other assays above

NCC(CC(=O)O)c1ccc(Cl)cc1 (stereo not given)
inactive: all assays above

CC(C)CC(N(C)C)C1(c2ccc(Cl)cc2)CCC1 (stereo not given)
inactive: all assays above

NCCc1cc(O)c(O)cc1O
not listed: Dd2
inactive: all other assays above

OCCOc1ccccc1
inactive: all assays above

CCC(C(N)=O)N1CCCC1=O (stereo not given)
inactive: all assays above
